Screening data as filed in PubChem BioAssay.
CYP2C19 inhib – blockers of cytochrome P450 2C19 activity – biochemical, luminescence, ADME assay, primary screen. 96,000 compounds, 21% hits. CYP2C19 Supersomes, luciferin-H EGE luminescence, 30 min. P33261. inhibition, % at 5 µM;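 active = CYP2C19 inhibition above a set limit at 5 µM in the primary screen, cut at about 50% in these data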
Cav32 inh – Cav3.2 calcium influx blockers – cell-based, Fluo-4 calcium fluorescence, FDSS, MLSMR library, primary screen; Voltage-dependent T-type calcium channel subunit alpha-1H (Homo sapiens), O95180; Cav3.2-expressing cells; stronger effect = lower value; B-score at 10 µM; 100,000 compounds, 4% hits;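 active = single-dose well whose peak fluorescence ratio is a statistical outlier from its plate by either plate-standardised score or position-corrected B-score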
CYP2C19 act – human CYP2C19 activators, primary screen, biochemical, luminescence. Cytochrome P450 2C19 (Homo sapiens), P33261. recombinant CYP2C19, luciferin-H EGE luminescence; stronger effect = higher value; 0 = fully inhibited enzyme, 1 = untreated enzyme. activation factor at 5 µM. 96,000 tested, under 10 active. AID 1025, 2008;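 active = activation factor of at least 2 at 5 µM in the primary screen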
CYP2C9 act – human CYP2C9 activators, primary screen, biochemical, luminescence; Cytochrome P450 2C9 (Homo sapiens), P11712; recombinant CYP2C9, luciferin-H conversion; stronger effect = higher value; factor 1 = untreated enzyme, 0 = blocked; activation factor at 5 µM; 96,000 compounds, 1.4% hits; AID 1024, 2008;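 active = activation factor of 2 or more for CYP2C9 at a 5 µM dose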
CYP2C9 inhib – blockers of cytochrome P450 2C9 activity – biochemical, luminescence, ADME assay, primary screen; P11712; CYP2C9 Supersomes, luciferin-H conversion; inhibition, % at 5 µM; 96,000 compounds, 20% hits;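 active = blocking of liver enzyme CYP2C9 beyond about 50% at 5 µM, limit read from the data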
Each line names hits and unclear results; the compound was inactive in the other large screens. Rows were chosen to be rich in hits. Some 27% of all compounds tested hit in one or more screens of this group.

COc1ccccc1-n1cnnc1SC1CCOC1=O (stereo unspecified)	none (no result: Cav32 inh)
O=C(NCCc1ccc(Cl)cc1)c1ncn[nH]1	none
O=C(N[C@@H](c1ccccc1)[C@H](O)c1ccccc1)[C@@H]1CCCN1C(=O)OCc1ccccc1	none (no result: CYP2C19 inhib, CYP2C19 act, CYP2C9 act, CYP2C9 inhib)
Cc1ccc(NC(=O)COn2nnc3ccc(S(=O)(=O)N(C)C)cc32)cc1F	CYP2C19 inhib 88.7, CYP2C9 inhib 97.5
COc1cccc(CC(=O)NCC2COc3ccccc3O2)c1OC (stereo unspecified)	CYP2C19 inhib 64.0
CCCc1nn(C)c2c1C(c1cccnc1)C(C#N)=C(N)O2 (stereo unspecified)	none
COc1ccc(C(=O)O)cc1S(=O)(=O)NCCCN1CCCC1=O	none
COCCCNc1oc(-c2ccccc2F)nc1C#N	CYP2C19 inhib 66, CYP2C9 inhib 58
CC(=O)Nc1ccc2[nH]c3ccccc3c2c1	CYP2C19 inhib 73
O=C(c1cccc(S(=O)(=O)N2CCOCC2)c1)N1CCCc2ccccc21	none
CCC(=O)Nc1ccc2c(c1)C(=O)c1ccccc1C2=O	CYP2C9 inhib 58
O=C(c1cc2c(s1)-c1ccccc1S(=O)(=O)C2)N1CCN(Cc2ccccc2)CC1	none (no result: Cav32 inh)
Cc1ccc(-c2nnc(-c3cccc(NC(=O)c4cccs4)c3)o2)cc1	CYP2C19 inhib 55, CYP2C9 inhib 78
CN(CC(=O)O/N=C(\N)c1ccc([N+](=O)[O-])cc1)S(=O)(=O)c1ccc2ccccc2c1	CYP2C9 act 2.3 (no result: Cav32 inh)
CC1CCN(S(=O)(=O)c2ccc3c(c2)C(=NO)c2cc(S(=O)(=O)N4CCC(C)CC4)ccc2-3)CC1	none
COC(=O)C1C2C=CC(C3CC23)C1C(=O)OCC(=O)c1ccc(OC)cc1 (stereo unspecified)	CYP2C19 inhib 83
O=C1C2C3c4ccccc4C(c4ccccc43)C2C(=O)N1c1cccc2cccnc12 (stereo unspecified)	none
COc1ccc(CC(=O)OCC(=O)Nc2ncc(Cl)cc2Cl)cc1OC	CYP2C19 inhib 51
COc1ccc(C)cc1S(=O)(=O)Nc1ccc(F)c(Cl)c1	none (no result: CYP2C19 inhib, CYP2C19 act, CYP2C9 act, CYP2C9 inhib)
O=C(O)CCc1ccc(-c2ccc(F)cc2)n1CC(=O)O	none
O=C(O)Cn1cc(C(=O)c2ccco2)c2ccccc21	none
COC(=O)Cn1c(C)c(C#N)c2ccccc21	none (no result: CYP2C19 inhib, CYP2C19 act, CYP2C9 act, CYP2C9 inhib)
O=C(Nc1ccc(OC(F)F)cc1)Nc1cccc(C(F)(F)F)c1	none
CCOC(=O)Cn1nnnc1CN(Cc1ccccc1)Cc1cc2cc(CC)ccc2[nH]c1=O	CYP2C9 inhib 62
CCCCC(c1nnnn1CCOC)N1CCN(C)CC1 (stereo unspecified)	none (no result: CYP2C19 inhib, CYP2C19 act, CYP2C9 act, CYP2C9 inhib)
CC1CCCC(C)N1C(=O)c1ccccc1Nc1ccc(SC(F)F)cc1 (stereo unspecified)	none
C=CCOC(=O)C1=C(C)OC(N)=C(C#N)C1c1ccccc1F (stereo unspecified)	CYP2C19 inhib 80.6, CYP2C9 inhib 56.5 (no result: Cav32 inh)
CC1CC(C)CN(S(=O)(=O)c2ccc(C(=O)NCc3ccc4c(c3)OCO4)cc2)C1 (stereo unspecified)	none
CC(=O)c1cccc(NC(=O)C2CC(=O)N(Cc3ccccc3)C2)c1 (stereo unspecified)	none
COCCCn1c(SCC(=O)NC(C)C)nnc1-c1ccccc1	none
O=C(Nc1ccc(Br)cc1)C1CC=CCC1C(=O)OCC1CCCO1 (stereo unspecified)	CYP2C19 inhib 51
COc1cccc2cc(C(=O)N3CCN(c4ccccc4F)CC3)c(=O)oc12	CYP2C9 inhib 50.7
O=C(NCCN1CCOCC1)C1CCC(CNS(=O)(=O)c2ccc(Cl)cc2)CC1 (stereo unspecified)	none
CC(C)c1cc(C(=O)Nc2cc(Cl)ccc2O)no1	CYP2C9 inhib 50.1
CC1(C)CC(=O)c2cc(C(=O)O)c(=O)n(-c3ccccc3)c2C1	none
COc1ccc(Cc2nnc(NC(=O)CSc3ccc(C)cc3)s2)cc1OC	none
CC(C(=O)Nc1sc2c(c1C(=O)NCc1ccco1)CCCC2)N1C(=O)c2ccccc2C1=O (stereo unspecified)	none
COC(=O)Oc1ccc(/C=N/NC(=O)CN(c2ccccc2Cl)S(C)(=O)=O)cc1OC	CYP2C9 inhib 63
COC(=O)C(O)(CC(=O)Nc1ccc(C)c(F)c1)C(F)(F)F (stereo unspecified)	none
O=C(Nc1ccc(Cc2ccncc2)cc1)c1ccc(Cl)c([N+](=O)[O-])c1	CYP2C19 inhib 77, Cav32 inh -8.7, CYP2C9 inhib 76
CCn1c(O)c(C=NC2CCCC2)sc1=S	CYP2C19 inhib 69, CYP2C9 inhib 51
O=C(COc1ccc(-c2ccccc2)cc1)N1CCN(S(=O)(=O)Cc2ccccc2)CC1	CYP2C9 inhib 53
CCC1CCCCN1Cc1ccc(OC)c(C)c1 (stereo unspecified)	none
CCOC(=O)c1[nH]c(COC(=O)c2ccccc2NC(=O)c2ccco2)c(C(=O)OCC)c1C	CYP2C9 inhib 88
Fc1ccc(CSc2nc3ccccc3[nH]2)c2ccccc12	CYP2C19 inhib 99, CYP2C9 inhib 98 (no result: Cav32 inh)
NC(=O)c1cccc(-c2cc(Nc3ccc(OC(F)(F)F)cc3)ncn2)c1	none (no result: CYP2C19 inhib, CYP2C19 act, CYP2C9 act, CYP2C9 inhib)
COc1ccc(NC(=S)NCC2CCCO2)c(OC)c1 (stereo unspecified)	CYP2C19 inhib 55.6
CC1C(=O)O[C@@H]2C[C@@H](C)[C@@H]3CCC(=O)[C@@]3(C)[C@@H](O)[C@H]12 (stereo partly specified)	none (no result: CYP2C19 inhib, CYP2C19 act, CYP2C9 act, CYP2C9 inhib)
C[N+]1=C2CCCCCN2C(O)(c2ccccc2)C1 (stereo unspecified)	none
Cc1cccc(S(=O)(=O)Nc2cccc3c2C(=O)c2ccccc2-3)c1	CYP2C9 inhib 58.6
CCOC(=O)CSC1=C(C#N)C(=O)NC(c2ccc(OC)c(OC)c2)S1 (stereo unspecified)	none
COc1cc(C(=O)O)ccc1OCc1c(C)noc1C	none
CC(C)CN(C(=O)COC(=O)CCc1c[nH]c2ccccc12)C1CCS(=O)(=O)C1 (stereo unspecified)	CYP2C9 act 2.2
CC[C@H](C)[C@@H](NC(=O)O[C@@H]1C(=O)c2cc(Br)ccc2O[C@H]1c1cccc(OC)c1)C(=O)OC	none (no result: CYP2C19 inhib, CYP2C19 act, CYP2C9 act, CYP2C9 inhib)
O=C(CCCCCN1C(=O)c2ccccc2C1=O)Nc1ccc(F)cc1	none (no result: CYP2C19 inhib, CYP2C19 act, CYP2C9 act, CYP2C9 inhib)
Cc1ccc(C2C=C(c3ccccc3OC(F)F)Nc3ncnn32)cc1 (stereo unspecified)	CYP2C9 inhib 66.3 (no result: Cav32 inh)
CCCC12CN3CC(CCC)(CN(C1)C3C(O)C(O)C(O)CO)C2=O (stereo unspecified)	none
CCCCC(=O)NC(Nc1ccc(C)cn1)(C(=O)OCC)C(F)(F)F (stereo unspecified)	CYP2C19 inhib 66
COc1ccc(S(=O)(=O)N(CC(=O)N/N=C/c2cccs2)c2ccc(C)cc2)cc1OC	CYP2C19 inhib 99, Cav32 inh -6.1
COC(=O)C(CC(=O)c1ccc(Br)cc1)n1ccnc1 (stereo unspecified)	CYP2C19 inhib 96, CYP2C9 inhib 81
Cc1ccc(CC(=O)N2CCN(c3ccccn3)CC2)cc1	CYP2C19 inhib 98, CYP2C9 inhib 87
COc1cccc(C(=O)Nc2ccc(C(=O)O)cc2)c1	none
O=C1c2ccccc2C(=O)N1Cc1nn2c(-c3ccc(Cl)cc3)nnc2s1	none
O=C(NCC1CC1)c1onc(CSc2ccncc2)c1C(=O)NCC1CC1	none (no result: CYP2C19 inhib, CYP2C19 act, CYP2C9 act, CYP2C9 inhib)
